Measured values from PubChem BioAssay (NCATS).
Results filed as inconclusive are left out. Where a call stands in place of a potency, no number is given. Calls of active or inactive are those of the source. The call rests on the fitted dose curve; in most records, active means well fitted inhibition curve with a large enough effect; inconclusive means small, poorly fitted or top-dose-only effect; inactive means no such curve, though single readings can be large or run the other way.

Each compound was assayed against Retinaldehyde dehydrogenase 3 (Homo sapiens) (UniProt P47895) (assay: qHTS for Inhibitors of the Aldehyde Dehydrogenase Family (ALDH1A3) Primary screen (AID 2061315)). Conditions: ALDH inhibition qHTS; series mostly up to 56 µM.
For `C[C@@H]1CCC/C=C/[C@H]2C[C@@H](O)C[C@@H]2[C@@H](O)/C=C/C(=O)O1`, the Potency was “inactive”. In the case of `C=CC(C)(C)C12C=C(O)C(=O)N3/C(=C\c4cnc[nH]4)C(=O)NC31N(OC)c1ccccc12` (configuration not stated), the Potency is reported as “inactive”. In the case of `COC1CC(O[C@H]2CC[C@@]3(C)C(CCC4C3CC[C@]3(C)[C@@H](C5=CC(=O)OC5)CC[C@]43O)C2)OC(C)C1O` (some centres not stated), the Potency is reported as “inactive”. `CCOC(=O)C1CCN(C(=O)C2(NC(=O)Nc3ccccc3Cl)CCCC2)CC1` was tested, and the Potency was “inactive”. In the case of `CCOc1ccc(CCNC(=O)c2cc3ncccc3n2Cc2cccc(C)c2)cc1OCC`, the Potency is reported as “inactive”. With `C=C(CO)[C@@]12O[C@@H]1[C@@]1(C)C(=CC2=O)CC[C@@H](O)[C@@H]1C` the Potency was “inactive”. With `COC(=O)C1(C)CCC(O)C2(C)c3cc(O)c(C(C)C)cc3C(O)C(OC(C)=O)C12` (configuration not stated) the Potency was “inactive”.
